Our source for the outcome and Potency values is PubChem BioAssay (NCATS).

Assay [1] concerns the target Mitogen-activated protein kinase 10 (Mus musculus) (UniProt Q61831). In words: JNK3 AlphaScreen Assay (AID 530; active = well fitted curve in either direction with a large enough effect, not every such curve was filed as active;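 also: kinase came from lysate of stimulated human HepG2 cells; signal reports phosphorylation of biotinylated GST-cJun 1-79 at Ser73 with 10 µM ATP; series mostly up to about 57 µM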). The method in brief: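 Pre-activated (IL-1β/TNFα) JNK3 in HepG2 lysates phosphorylates biotin-GST-cJun(1-79), 10 uM ATP; anti-phospho-cJun(Ser73) AlphaScreen read at room temperature, pH 7.6 Tris buffer. Compounds pre-incubated 15 min as titrations.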
Assay [2] addresses Cytochrome P450 3A4 (Homo sapiens) (UniProt P08684). Nature of the assay: qHTS Assay for Inhibitors and Substrates of Cytochrome P450 3A4 (AID 884). Also: nearly all actives have a fitted effect of over 50% in size. Also: potency is read from the fitted curve at half-maximal effect. Put shortly: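 20 nM human CYP3A4 with 25 uM Luciferin-PPXE (at KM) in 200 mM KPO4, preincubated 10 min with compound; NADPH regeneration started a 60 min RT reaction. Luciferin detected by luminescence, normalized to 57 uM ketoconazole as full inhibition.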

In assay [3] the target is Calcium and integrin-binding protein 1 (Homo sapiens) (UniProt Q99828). In words: Primary qHTS for Identification of Calcium Integrin Binding Protein 1 (CIB1) Competitor (AID 1508620).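 Also: GST tagged CIB1 binding a fluorescein labelled alphaIIb integrin peptide tracer; top concentration of the series differs between compounds.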 Put shortly:
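Fluorescence polarization competition: GST-tagged CIB1 (1 uM final) preincubated with compound 15 min at room temperature, then FITC-labelled alphaIIb peptide (100 nM final) added. After 15 min at room temperature, polarization read at Ex 480/Em 540.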

Assay [4] deals with Cytochrome P450 3A4 (Homo sapiens) (UniProt P08684). Nature of the assay: qHTS Assay for Activators of Cytochrome P450 3A4 (AID 885). Also: nearly all actives have a fitted effect of over 65% in size. Put shortly:
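Signal was normalized against complete inhibition by 57 uM ketoconazole. The reaction used 20nM CYP3A4 with 25uM Luciferin-PPXE, 10-min compound preincubation and a 60-min NADPH-supported step at RT.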

Records with an inconclusive call do not appear. A call without a number means that no potency is given here. Active and inactive are the calls of the source. Unless noted, calls follow the shape of the dose curve; as a rule, active = well fitted curve in the direction sought with a large enough effect; inconclusive = small, poorly fitted or top-dose-only effect, or another doubt; inactive = no such curve, though single readings can be large; an effect the other way counts as inactive or inconclusive.

Sequence of Cytochrome P450 3A4 (Homo sapiens) (P08684 whole entry, looked up): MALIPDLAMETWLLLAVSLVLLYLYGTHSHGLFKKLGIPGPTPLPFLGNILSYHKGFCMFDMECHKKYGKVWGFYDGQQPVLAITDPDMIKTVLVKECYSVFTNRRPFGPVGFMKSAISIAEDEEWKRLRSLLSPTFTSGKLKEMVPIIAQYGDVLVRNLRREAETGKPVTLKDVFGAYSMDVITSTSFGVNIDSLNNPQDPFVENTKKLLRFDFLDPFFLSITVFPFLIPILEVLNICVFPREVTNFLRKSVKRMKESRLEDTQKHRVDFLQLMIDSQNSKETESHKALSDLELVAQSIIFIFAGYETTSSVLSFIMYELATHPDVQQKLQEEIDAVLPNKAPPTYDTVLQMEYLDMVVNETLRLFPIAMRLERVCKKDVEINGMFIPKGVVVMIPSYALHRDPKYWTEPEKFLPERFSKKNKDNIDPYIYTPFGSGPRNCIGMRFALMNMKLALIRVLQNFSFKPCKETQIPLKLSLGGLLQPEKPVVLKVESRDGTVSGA
Sequence of Calcium and integrin-binding protein 1 (Homo sapiens) (Q99828 whole entry, looked up): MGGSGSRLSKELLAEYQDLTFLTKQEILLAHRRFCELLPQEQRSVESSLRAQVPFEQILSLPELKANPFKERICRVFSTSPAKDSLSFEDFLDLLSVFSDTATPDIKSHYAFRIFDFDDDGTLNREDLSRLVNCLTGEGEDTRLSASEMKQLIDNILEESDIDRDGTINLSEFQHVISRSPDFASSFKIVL

On to `CCCn1c(C)nc2c(NCC(C)(C)CN(C)C)nc(C)nc21`, for which the outcome in assay [1] was inactive. Moreover, the Potency result in assay [2] and in assay [3] was “inactive” in each case.

Turning to `CCN(CC)CCCC(C)n1c(-c2ccccc2)nc2c(NCCO)nc(C)nc21` (stereo not given), in assay [1], the call was inactive. In addition, the Potency entry in assay [2] and in assay [3] was “inactive” in each case.

In the case of `CCN(CC)CCCn1c(-c2ccccc2)nc2c(NCCOC)nc(C)nc21`, the call in assay [1] was inactive. In addition, the Potency result in assay [2] and in assay [3] was “inactive” in each case.

`CCCn1c(-c2ccc(F)cc2)nc2c(NCCCN(C)C)nc(C)nc21`: the call in assay [1] was inactive. The Potency entry in assay [2] and in assay [3] was “inactive” throughout.

Take `CCCn1c(C)nc2c(Nc3ccccc3)nc(C)nc21`: in assay [1], the call was inactive. In addition, the Potency result in assay [3] was “inactive”.

`CCCn1c(C)nc2c(N3CCC(N4CCN(C)CC4)CC3)nc(C)nc21`: in assay [1], the call was inactive. Further, the Potency entry in assay [2] and in assay [3] was “inactive” in each case.

`CCCn1c(C)nc2c(NCCN3CCCCC3)nc(C)nc21`: the result in assay [1] was inactive. For the same compound, the Potency entry in assay [2] and in assay [3] was “inactive” throughout.

`COCCNc1nc(C)nc2c1nc(-c1ccccc1)n2CCN(C)C`: the call in assay [1] was inactive. The Potency result in assay [2] and in assay [3] was “inactive” each time.

For `CCCn1c(C)nc2c(NCCCN(CCO)CCO)nc(C)nc21`, the compound was called inactive in assay [1]. Also, the Potency result in assay [2] and in assay [3] was “inactive” each time.

As to `CCN(CC)CCn1c(-c2ccccc2)nc2c(N3CCOCC3)nc(C)nc21`, the compound was called inactive in assay [1]. For the same compound, the Potency entry in assay [3] was “inactive”.

For the compound `CCCn1c(-c2ccc(F)cc2)nc2c(NCCN3CCCC3)nc(C)nc21`, the outcome in assay [1] was inactive. In addition, in assay [3], the Potency entry was “inactive”.

For the compound `Cc1nc(N2CCOCC2)c2nc(-c3ccccc3)n(CCN(C)C)c2n1`, the result in assay [1] was inactive. Moreover, the Potency result in assay [2] and in assay [3] was “inactive” throughout.

Regarding `Cc1nc(NCCO)c2nc(-c3ccccc3)n(CCCN(C)C)c2n1`, in assay [1], the outcome was inactive. Besides, the Potency result in assay [2] and in assay [3] was “inactive” throughout.

As for `Cc1nc(Nc2ccccc2)c2nc(-c3ccccc3)n(CCN3CCOCC3)c2n1`, the outcome in assay [1] was inactive. In addition, the Potency in assay [2] is 1.58 µM (active). For the same compound, the Potency entry in assay [4] and in assay [3] was “inactive” each time.

On to `CCN(CC)CCn1c(-c2ccccc2)nc2c(NCCOC)nc(C)nc21`, for which the compound was called inactive in assay [1]. Moreover, the Potency entry in assay [4] and in assay [3] was “inactive” throughout.

`Cc1nc(NC2CCCCC2)c2nc(-c3ccccc3)n(CCN3CCCCC3)c2n1`: in assay [1], the outcome was inactive. Moreover, in assay [2], the Potency is 7.94 µM (active). Also, the Potency entry in assay [4] and in assay [3] was “inactive” each time.

In the case of `CCCn1c(-c2ccc(F)cc2)nc2c(NCC(C)(C)CN(C)C)nc(C)nc21`, in assay [1], the compound was called inactive. Moreover, the Potency in assay [2] was 15.8 µM (active). Also, the Potency entry in assay [4] and in assay [3] was “inactive” throughout.

As for `CCCn1c(-c2ccc(F)cc2)nc2c(N3CCN(CCn4ccnc4)CC3)nc(C)nc21`, the call in assay [1] was inactive. The Potency in assay [2] is 0.631 µM (active). Besides, the Potency entry in assay [4] and in assay [3] was “inactive” throughout.

In the case of `CCN(CC)CCCC(C)n1c(-c2ccccc2)nc2c(N(CCOC)CCOC)nc(C)nc21` (stereo not given), the compound was classed as inactive in assay [1]. In assay [2], the Potency was 10 µM (active). For the same compound, the Potency entry in assay [4] and in assay [3] was “inactive” throughout.

Take `Cc1nc(NC2CCCCC2)c2nc(-c3ccccc3)n(C(C)CN(C)C)c2n1` (stereo not given): the compound was called inactive in assay [1]. Moreover, the Potency in assay [2] is 12.6 µM (active). Besides, the Potency entry in assay [4] and in assay [3] was “inactive” in each case.

For the compound `CCCn1c(-c2ccc(F)cc2)nc2c(NCCN3CCOCC3)nc(C)nc21`, in assay [1], the call was inactive. The Potency in assay [2] is 7.94 µM (active). Besides, the Potency entry in assay [4] and in assay [3] was “inactive” each time.

As to `Cc1nc(NCc2ccccc2)c2nc(-c3ccccc3)n(CCN3CCCCC3)c2n1`, the compound was classed as inactive in assay [1]. Also, the Potency in assay [2] was 2.51 µM (active). Also, the Potency entry in assay [4] and in assay [3] was “inactive” throughout.

As to `Cc1nc(NCc2ccccc2)c2nc(-c3ccccc3)n(CCCN3CCOCC3)c2n1`, the outcome in assay [1] was inactive. Besides, the Potency in assay [2] was 3.98 µM (active). Further, the Potency entry in assay [4] and in assay [3] was “inactive” in each case.

`CCN(CC)CCCCn1c(-c2ccccc2)nc2c(N(CCOC)CCOC)nc(C)nc21`: the result in assay [1] was inactive. The Potency result in assay [4] and in assay [3] was “inactive” throughout.

Consider `Cc1nc(NCc2ccccc2)c2nc(-c3ccccc3)n(C3CCN(Cc4ccccc4)C3)c2n1` (stereo not given), for which the result in assay [1] was inactive. Besides, in assay [2], the Potency was 3.98 µM (active). Also, the Potency entry in assay [4] and in assay [3] was “inactive” throughout.

Regarding `CCCn1c(-c2ccc(F)cc2)nc2c(NC3CCN(Cc4ccccc4)C3)nc(C)nc21` (stereo not given), the outcome in assay [1] was inactive. For the same compound, the Potency in assay [2] was 15.8 µM (active). Moreover, the Potency result in assay [4] and in assay [3] was “inactive” each time.

In the case of `CCCn1c(-c2ccc(F)cc2)nc2c(NCCCCN3CCCC3)nc(C)nc21`, the result in assay [1] was inactive. Further, in assay [2], the Potency was 15.8 µM (active). Also, the Potency entry in assay [4] and in assay [3] was “inactive” in each case.

For `CCCn1c(C)nc2c(NC3CCCCC3)nc(C)nc21`, the result in assay [1] was inactive. The Potency entry in assay [4] and in assay [3] was “inactive” throughout.

For the compound `CCN1CCCC1Cn1c(-c2ccccc2)nc2c(N(CCOC)CCOC)nc(C)nc21` (stereo not given), the result in assay [1] was inactive. Also, the Potency in assay [2] is 15.8 µM (active). In addition, the Potency result in assay [4] and in assay [3] was “inactive” in each case.

As to `CCCn1c(C)nc2c(N3CCOCC3)nc(C)nc21`, in assay [1], the compound was classed as inactive. Besides, the Potency entry in assay [4] and in assay [3] was “inactive” each time.
